Target: CAPRIN1
Experiment: pooled miR-30 sensor sort-seq; sequence = guide strand
Settings: shRNA

First: TTTACATTGATTCCACTGCTAT
Second: TAACATATTATGGTACACTGGC
The sensor-assay potency score (higher = more potent) of the first is lower: -0.568 for the first, 0.119 for the second.

Compared with TTGATAGCCAGAGTAATCCCGG, TTGACTGAAAAACACGCTCAAC is lower in sensor-assay potency score (higher = more potent): -0.0464 for the first, -1.28 for the second.

Compared with TTTCTTGTCGATCACCCCGAGA, TATTGTTTTCTGAATATCTTGA is higher in sensor-assay potency score (higher = more potent): -1.14 for the first, 0.459 for the second.

First: AATATCTTGACTTAGTGCCATG
Second: TTTCTGAATATCTTGACTTAGT
The sensor-assay potency score (higher = more potent) of the first is lower: -1.68 for the first, -0.78 for the second.

Compared with TACAGGAACTTGATTAGGCTGA, TTACATACTCTGTTGATTCAAC is lower in sensor-assay potency score (higher = more potent): 0.0825 for the first, 0.0551 for the second.

Sequence TAGATAATAACTCTTCTGGTAA has a sensor-assay potency score (higher = more potent) of -0.812.

Target: CASK
Experiment: as above
Settings: shRNA

Going from TTTTGAAACTGTACCAGCCGAA to TATATGTCTCCAATAACTCTAC, the sensor-assay potency score (higher = more potent) falls from -0.413 to -0.605.

Going from TACATCGTCGTACAACACTGAA to TAGTAGTGTGTGAAGATGCTGA, the sensor-assay potency score (higher = more potent) rises from -1.22 to 0.139.

Compared with TAAGATGTCAGACTCCTTCTGC, ATTTGTGACTTGACACAGCGGC is higher in sensor-assay potency score (higher = more potent): 0.313 for the first, 0.473 for the second.

First: TTCATGTGCCACTACGTCGTGA
Second: TTGTGCTCTTACATAGATCTGT
The sensor-assay potency score (higher = more potent) of the first is lower: -0.762 for the first, 0.417 for the second.

Going from TAAAATACGCTTTAGTTCCTTT to TTACATAGATCTGTCGTCCTTT, the sensor-assay potency score (higher = more potent) rises from -0.108 to 0.751.

Going from TTTCTCTGTTGATACATCGTCG to TAAAGCATTCCATCTGAGCTAT, the sensor-assay potency score (higher = more potent) falls from -0.203 to -0.371.
